Assay results from PubChem BioAssay (Tox21).
Results filed as inconclusive are left out. Values without a mark were called inactive. Calls follow the shape of the dose curve; as a rule, active = well fitted cell-killing curve with a large enough effect in the repeat runs; inconclusive = weak or mixed curves, or effect the other way; inactive = flat fitted curve, though single readings scatter.

Assay: qHTS assay to identify small molecule agonists of the estrogen receptor beta (ER-beta) signaling pathway - cell viability counter screen (AID 1259380); also: nearly all actives have a fitted effect of over 30% in size
Details: ER-beta-bla HEK293T viability, CellTiter-Glo luminescence, 16 h; series mostly up to 92.4 µM; activity change, negative = cytotoxicity: at the top concentration
Description: National Center for Advancing Translational Sciences [NCATS]
NIH Chemical Genomics Center [NCGC]
U.S. Environmental Protection Agency [EPA]
National Institutes of Environmental Health Sciences [NIEHS]
National Toxicology Program [NTP]
U.S. Food and Drug Administration [FDA]
Estrogen receptor (ER), a nuclear hormone receptor, plays an important role in development, metabolic homeostasis and reproduction. Two subtypes of ER, ER-alpha and ER-beta, have similar expression patterns with some uniqueness in both types. Endocrine disrupting chemicals (EDCs) and their interactions with steroid hormone receptors like ER causes disruption of normal endocrine function. To identify the compounds that activate ER signaling, an ER beta-UAS-bla GripTite cell line (Life Technologies, Madison, WI, USA) containing a beta-lactamase reporter gene under the control of an UAS response element was used to screen Tox21 10K compound library. The cytotoxicity of the Tox21 compound library against the ER-beta-bla cell line was tested in parallel by measuring the cell viability using CellTiter-Glo assay in the same wells.
Tox21 Assay Protocol Summary:
ER-beta-UAS-bla HEK293T cells were dispensed at 2,000 cells/5 uL of assay medium containing 2% charcoal stripped FBS per well into black wall/clear-bottom 1536-well plates using a Multidrop Combi (ThermoFisher Scientific, Waltham, MA) dispenser. After the assay plates were incubated at a 37C and 5% CO2 for 6 hr, 23 nL of compounds dissolved in DMSO, positive controls or DMSO only was transferred to the assay plate by a Pintool station (Kalypsys, San Diego, CA). The plates were incubated at 37C and 5% CO2 for 16 hr. Then 1 uL of LiveBLAzerTM B/G FRET substrate was added using a BioRAPTR FRD (Flying Reagent Dispenser, Aurora Discovery, San Diego, CA) and then the plates were incubated at room temperature for 2 hours, and fluorescence intensity was measured by an Envision plate reader (PerkinElmer, Shelton, CT). For cell viability readout that measures cytotoxicity, 4 uL/well of CellTiter-Glo reagent was added into the assay plates using a FRD. After 30 min incubation at room temperature, the luminescence intensity in the plates was measured using a ViewLux (PerkinElmer) plate reader.
% is scaled to controls: 0 for no effect and ±100 for the full control effect.

Question: With `CC(C)CCOC(=O)c1ccccc1` as the compound, how does the “activity change, negative = cytotoxicity” value read?
Answer: 0.764%

Question: For `Cn1c(=O)c2c(ncn2CCO)n(C)c1=O`, which “activity change, negative = cytotoxicity” value is on record?
Answer: 8.01% [at 42.5 µM]

Question: With `CC(CO)(CO)CO` as the compound, how does the “activity change, negative = cytotoxicity” value read?
Answer: 5.75%

Question: With `CO[Si](CCCn1c(=O)n(CCC[Si](OC)(OC)OC)c(=O)n(CCC[Si](OC)(OC)OC)c1=O)(OC)OC` as the compound, how does the “activity change, negative = cytotoxicity” value read?
Answer: 5.62% [at 42.5 µM]

Question: Which activity change, negative = cytotoxicity does the source give for `CCn1cc(C(=O)O)c(=O)c2cnc(N3CCCC3)nc21` here?
Answer: 2.48% [at 8.39 µM]

Question: For `COc1c2occc2c(OC)c2c(=O)cc(C)oc12`, which “activity change, negative = cytotoxicity” value is on record?
Answer: 3.13% [at 42.5 µM]

Question: For `CCOc1cccc(N)c1`, which “activity change, negative = cytotoxicity” value is on record?
Answer: 1.51%

Question: For `c1ccc2c(CC3=NCCN3)cccc2c1`, which “activity change, negative = cytotoxicity” value is on record?
Answer: -13.2% [at 42.5 µM]

Question: With `COS(=O)(=O)O` as the compound, how does the “activity change, negative = cytotoxicity” value read?
Answer: 4.2%

Question: With `O=C[O][Al]([O]C=O)[O]C=O` as the compound, how does the “activity change, negative = cytotoxicity” value read?
Answer: 7.3%

Question: With `CCCCOCCOC(=O)COc1ccc(Cl)cc1Cl` as the compound, how does the “activity change, negative = cytotoxicity” value read?
Answer: 6.67%

Question: Which “activity change, negative = cytotoxicity” value does the source give for `CC(C)C[C@@H]1[C@H](c2ccccc2)OC(=O)N1CCCN1CCCCCC1` here?
Answer: -7.3% [at 42.5 µM]

Question: Which “activity change, negative = cytotoxicity” value does the source give for `CC1=C(C(=O)O)N2C(=O)[C@@H](NC(=O)[C@H](N)C3=CCC=CC3)[C@H]2SC1` here?
Answer: 5.01% [at 42.5 µM]

Question: For `COC(=O)c1ccccc1C(=O)O`, which “activity change, negative = cytotoxicity” value is on record?
Answer: 0.732%

Question: Which “activity change, negative = cytotoxicity” value does the source give for `Cc1ncc([N+](=O)[O-])n1CC(C)O` (stereo not given) here?
Answer: 9.58% [at 42.5 µM]

Question: Which “activity change, negative = cytotoxicity” value does the source give for `CC(C)Nc1ccccc1` here?
Answer: 1.86%

Question: With `CCCCCCCCCOC(=O)CCCCC(=O)OCCCCCCC` as the compound, how does the “activity change, negative = cytotoxicity” value read?
Answer: 2.77%

Question: For `CO[C@@]1(NC(=O)Cc2cccs2)C(=O)N2C(C(=O)O)=C(COC(N)=O)CS[C@@H]21`, which “activity change, negative = cytotoxicity” value is on record?
Answer: 7.2% [at 42.5 µM]

Question: For `COC(=O)/C=C\C(=O)O`, which “activity change, negative = cytotoxicity” value is on record?
Answer: 0.191%

Question: With `CCCCOC(=O)[C@H](C)O` as the compound, how does the “activity change, negative = cytotoxicity” value read?
Answer: 2.85%

Question: Which “activity change, negative = cytotoxicity” value does the source give for `Cc1c(NC(=O)c2cccnc2)c(=O)n(-c2ccccc2)n1C` here?
Answer: 1.87% [at 42.5 µM]

Question: With `C/C=C(\C)C(=O)OCCc1ccccc1` as the compound, how does the “activity change, negative = cytotoxicity” value read?
Answer: -3.15%

Question: Which “activity change, negative = cytotoxicity” value does the source give for `COC(=O)c1cc(Cl)cc(Cl)c1` here?
Answer: 0.547%

Question: For `C=CC(=O)OCC1CCCO1` (stereo not given), which “activity change, negative = cytotoxicity” value is on record?
Answer: 4.74%

Question: Which “activity change, negative = cytotoxicity” value does the source give for `CCCCCCCCCCCCCCCCCC#N` here?
Answer: 14.2%

Question: For `O/N=C/C=N/O`, which “activity change, negative = cytotoxicity” value is on record?
Answer: 4.79%

Question: Which “activity change, negative = cytotoxicity” value does the source give for `CN(C)CC/C=C1/c2ccccc2COc2ccc(CC(=O)O)cc21` here?
Answer: 4.54% [at 42.5 µM]

Question: Which “activity change, negative = cytotoxicity” value does the source give for `CCN1CCCC1CN` (stereo not given) here?
Answer: 10.2% [at 42.5 µM]

Question: With `COCCc1ccccn1` as the compound, how does the “activity change, negative = cytotoxicity” value read?
Answer: 11.7% [at 42.5 µM]

Question: For `CO/N=C(/C(=O)N[C@@H]1C(=O)N2C(C(=O)[O-])=C(C[n+]3ccn4ncccc43)CS[C@H]12)c1nsc(N)n1`, which “activity change, negative = cytotoxicity” value is on record?
Answer: 3.03% [at 42.5 µM]

Question: Which “activity change, negative = cytotoxicity” value does the source give for `C=CCCCCCCCC` here?
Answer: 3.82%

Question: With `CC(C)COC(=O)c1ccccc1` as the compound, how does the “activity change, negative = cytotoxicity” value read?
Answer: -0.63%

Question: For `NCc1ccc(S(N)(=O)=O)cc1`, which “activity change, negative = cytotoxicity” value is on record?
Answer: 2.77% [at 42.5 µM]

Question: For `CC(=O)CC(=O)Nc1ccc(C)cc1C`, which “activity change, negative = cytotoxicity” value is on record?
Answer: 4.08%

Question: With `Cc1ccnc(N)c1` as the compound, how does the “activity change, negative = cytotoxicity” value read?
Answer: -3.1%

Question: For `CC1CCc2c(N3CCC(O)CC3)c(F)cc3c(=O)c(C(=O)O)cn1c23` (stereo not given), which “activity change, negative = cytotoxicity” value is on record?
Answer: 1.62% [at 42.5 µM]

Question: Which “activity change, negative = cytotoxicity” value does the source give for `CC(C)(C)NC[C@H](O)COc1cccc2c1CCCC2=O` here?
Answer: -0.426% [at 42.5 µM]

Question: With `CCCCCC(C)O` (stereo not given) as the compound, how does the “activity change, negative = cytotoxicity” value read?
Answer: 0.0351%

Question: With `CCC(=O)Oc1ccc2c(c1)CC[C@@H]1[C@@H]2CC[C@@]2(C)[C@H]1C[C@@H](OC(=O)CC)[C@@H]2OC(=O)CC` as the compound, how does the “activity change, negative = cytotoxicity” value read?
Answer: 1.08% [at 42.5 µM]

Question: For `C#CCN[C@@H]1CCc2ccccc21`, which “activity change, negative = cytotoxicity” value is on record?
Answer: -2.23% [at 42.5 µM]
